# Compound activity deposited in PubChem by several laboratories.
# Only some compounds are listed: those with a hit (about 2.9% of all), similar ones and a draw of the others.
# Peg3 prom inh – reduces Peg3 promoter-driven luciferase expression in HeLa | HeLa PEG-Prom luciferase reporter, luminescence, overnight | inhibition, % at 20 µM | 360,000 tested, 1.7% active | AID 588405;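 active = inhibition of at least 50% at 20 µM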
# CF NFkB block – inhibitors of cystic fibrosis induced NF-kB | KKLEB NF-kB-GFP reporter, PAF-induced, GFP fluorescence overnight | inhibition, % at 5 µM | 360,000 tested, 0.86% active;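 active = at least 50% inhibition at 5 µM, scaled per plate between neutral and stimulator controls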;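 also: PAF is a Pseudomonas aeruginosa culture filtrate used as stimulus; plate controls were PAF-stimulated DMSO wells for no effect and unstimulated DMSO wells for full effect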
# Shn3 inh set2 – reduces Shn3 3'UTR luciferase signal in osteoblasts | 360,000 tested, 0.52% active | inhibition, % at 12.5 µM | Clone20 osteoblast Shn3 3'UTR firefly luciferase, 24 h;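 active = mean inhibition of at least 75% with every replicate also reaching 75%; inconclusive = mean inhibition at least 75% but some replicate below; inactive = mean inhibition below 75%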;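 also: 0% = median of neutral control wells and 100% = pilot-screen positive control compound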
# MITF TRPM1 inh – MITF TRPM1 promoter inhibition in SK-MEL-5 cells; inhibition, % at 12.5 µM; AID 488899; 330,000 tested, 0.83% active; SK-MEL-5 TRPM1 promoter luciferase, 24 h;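 active = mean inhibition across replicates of 60% or more, whatever share of single replicates reaches that level; inconclusive = some that reach 60%, reason not given; inactive = mean inhibition across replicates below 60%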
# EBV LMP1 NFkB – reduces LMP1-driven NF-kappaB luciferase signal; LMP1-induced NF-kappaB luciferase reporter cells, luminescence; 350,000 tested, 0.69% active; inhibition, % at 12.5 µM; in the data active = inhibition above about 41%; inconclusive = no clear call, values can overlap the other calls;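 also: 0% = neutral control wells and 100% = reference inhibitor control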
# KKLEB cytotox – counter-screen for CF NF-kB inhibitors: cytotoxicity | KKLEB CF airway cells viability, ATPlite luminescence, overnight; stronger effect = lower value; cells stimulated with P. aeruginosa culture filtrate | AID 602141 | activity change (cytotoxicity), % at 5 µM | 360,000 tested, 0.36% active;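 active = corrected activity change at or below -50% at 5 µM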
# Numbers without * were called inactive; ? = inconclusive; nt = no result given; ! = repeats disagree.
SMILES,Peg3 prom inh,CF NFkB block,Shn3 inh set2,MITF TRPM1 inh,EBV LMP1 NFkB,KKLEB cytotox
Cc1cccc(C)c1C(O)c1ncc(-c2cccc(F)c2)[nH]1 (centres undefined),-1,23,-8,nt,nt,-12
COc1ccccc1CNc1nc(NCc2cccc(OC)c2OC)c2sccc2n1,54*,13,48,nt,nt,-12
CC(=O)NC(C)(c1ccccc1)c1nc(-c2ccc(S(C)(=O)=O)cc2)cs1 (centres undefined),8,-2,-11,nt,nt,0
CC(=O)N(C1=C(Cl)C(=O)c2ccccc2C1=O)C1CCCCC1,105*,11,7,86*,24,-13
Cn1cc(Br)c(C(=O)Nc2sc3c(c2C#N)CCC3)n1,-98,-8,-11,nt,nt,8
Cc1n[nH]c(=S)n1/N=C/c1c(O)ccc2ccccc12,57*,3,4,18,1,0
FC(F)(F)c1cc(CCN2CCNC[C@H]2Cc2cccc3ccccc23)cc(C(F)(F)F)c1,101*,-7,38,10,2,-42
O=C1C(=O)c2cccnc2-c2ncccc21,102*,90*,95*,nt,nt,-83*
CCN(CC)S(=O)(=O)c1cccc(NC(=O)CN2C(=O)NC3(CCOc4ccccc43)C2=O)c1 (centres undefined),-41,-5,-6,-9,2,-14
CCN(CC)c1ccc(/C=N/NC(=O)c2nnn(-c3nonc3N)c2C(C)C)c(O)c1,53*,41,92*,68*,64*,-26
C=CCNc1nc(Cl)ncc1F,1,8,-27,2,5,1
CC1CCC2(CC1)NC(=O)N(CC(=O)Nc1ccc(N3CCCCC3)cc1)C2=O (centres undefined),-5,-14,-5,nt,-3,0
CCOC(=O)N(O)c1ccc(C=Cc2ccccc2)cc1,-81,-24,29,-56,86*,-6
O=C(Nc1nc2ccc(F)cc2s1)C1=COCCO1,-29,-40,-23,19,51*,3
COc1cccc(C(=O)Nc2ccc(-c3nc4ccccc4o3)c(O)c2)c1,-84,-16,-16,-13,-5,-22
C=CCC[C@H](Cc1ccc(F)cc1)C(=O)OC[C@H](Cc1c[nH]c2ccccc12)NC(=O)[C@H](CC=C)CC(=O)N(CCO)Cc1ccccc1,45,30,83,13,1,-13
COc1ccc(CC(=O)NCCc2ccc(OC)c(OC)c2)cc1,52*,-16,9,-7,3,1
CCCNC(=O)c1cc(C2CCCCN2C(=O)c2cc(C(C)(C)C)nn2C)on1 (centres undefined),1,-11,51,nt,nt,2
C#Cc1cccc(Nc2nc(NCc3ccccc3OC)nc3ccsc23)c1,33,39,75,nt,nt,-31
CCOC(=O)C1(Cc2ccc(Cl)cc2)CCN(C(C)Cc2ccc(O)c(OC)c2)CC1 (centres undefined),9,12,92*,5,12,-3
CCCCN(C=O)c1c(CC)nc2c(OCc3cccc(Cl)c3)cccn12,12,8,0,nt,nt,-7
COc1ccc(C(CNC(=O)c2ccc(S(=O)(=O)N3CC(C)CC(C)C3)cc2)N(C)C)cc1 (centres undefined),71*,19,9,54,-3,-17
O=C(N/N=C/c1ccc2ncccc2c1)c1ccco1,3,8,-1,-3,48*,-10
CCCCn1c(O)c2n(c1=O)Cc1ccccc1N=C2c1ccc(C)cc1,10,12,-8,nt,nt,-3
CC(C)(C)OC(=O)NCCCC[C@H](NC(=O)c1[nH]cnc1C(=O)Nc1ccccc1)C(=O)OC(C)(C)C,53*,15,-2,3,-10,-30
SMILES,Peg3 prom inh,CF NFkB block,Shn3 inh set2,MITF TRPM1 inh,EBV LMP1 NFkB,KKLEB cytotox
Nc1nc(Nc2ccc(Cl)cc2)nc2ccccc12,-48,8,20,4,1,-55*
CC(C)c1c(C(=O)N/N=C/c2ccc3c(c2)OCO3)nnn1-c1nonc1N,-76,-17,-18,-17,0,22
O=C(c1cnn2c(C(F)(F)F)cc(-c3ccccc3)nc12)N1CCCCC1c1cccnc1 (centres undefined),9,5,-2,22,1,0
CC1=NN(c2ccc(C)c(C)c2)C(=O)/C1=C\C=C\c1ccc([N+](=O)[O-])o1,88*,38,95*,84*,23,-41
COc1ccc(OC)c(-c2cc(C(=O)Nc3sc4c(c3C#N)CCC(C)C4)c3ccccc3n2)c1 (centres undefined),3,38,-12,13,-5,-52*
Cc1ccc(C)c(N2CCN(CCCNC(=O)Cn3cccc3C(=O)c3ccccc3C)CC2)c1,107*,36,27,57,-1,-25
COc1ccc(C(=O)c2coc3c2C(=O)C(=O)c2ccccc2-3)cc1,-154,44,-44,-22,10,11
Cc1ccc(-n2cc(CNCCCn3cccn3)c(-c3cccc(C)c3)n2)cc1,85*,17,15,79*,5,-27
Cc1ccc(CS(=O)(=O)c2ncc(Cl)c(C(=O)Nc3ccc(OC(F)F)cc3)n2)cc1,106*,94*,94*,81*,?,-100*
CCSc1nnc(NC(=O)c2nc(S(=O)(=O)Cc3ccc(F)cc3)ncc2Cl)s1,107*,92*,96*,40,5,-97*
CC1(S(=O)(=O)O)CC(=O)c2ccccc2C1=O (centres undefined),10,69*,-19,42,-10,28
COc1cccc(C(CCc2cc(OC)c(OC)c(OC)c2)NC(C)=O)c1 (centres undefined),-26,-8,-20,-8,-8,-11
CC(C)C[C@H](NC(=O)CC[C@H]1O[C@@H](n2ccc(=O)[nH]c2=O)[C@H](O)[C@@H]1O)C(=O)O,-5,0,2,nt,nt,-7
CSc1nnc(NC(=O)c2nc(S(=O)(=O)Cc3ccccc3F)ncc2Cl)s1,106*,95*,96*,75*,13,-79*
C/C(=N\Nc1nc2ccccc2[nH]1)c1ccc(Cl)s1,-133,-27,-3,3,43*,8
CCN(C(=O)c1cc(OC)c(OC)c(OC)c1)C1CCCCC1,6,-12,17,nt,48*,3
N#C/C(=C/c1ccc(N2CCCCCC2)o1)c1ccc(Cl)cc1,97*,71*,96*,-19,30,-40
Cc1ccc(C(O)c2ncc(-c3ccc4ccccc4c3)[nH]2)cc1F (centres undefined),-66,-10,-7,nt,nt,3
O=c1cc(CO)[nH]nc1CO,-13,5,-5,nt,-4,-14
CCOC(=O)N1CCN(C(=O)c2ccc3c(=O)n(Cc4ccc(Cl)cc4)c(=S)[nH]c3c2)CC1,26,-17,-1,-7,4,-8
CCCCCCCCCCCCCCCC[N+](C)(C)CCl,100*,41,83,-3,0,-33
